The results in this text go back to PubChem BioAssay AID1347041 (National Center for Advancing Translational Sciences (NCATS), 2019).

About 740 (0.15%) of roughly 480,000 compounds were called active. The sample holds actives, similar compounds and a random draw of the others, so the mix is not that of the screen. A number with no mark means an inactive call. No stated cut-off is given here; in the data, active means activity change below about -30%; inconclusive means mostly about -25% to -30%; inactive means weaker than that.

In this experiment the target is L-lactate dehydrogenase A chain (Homo sapiens) (UniProt P00338). The experiment is described as follows: qHTS assay for inhibitors of human lactate dehydrogenase.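 Further: values are at about 110 or 230 µM; plate controls were DMSO wells for no effect and wells without enzyme for full effect.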 The conditions noted are these: purified LDHA, NADH/diaphorase-resazurin fluorescence; hits give low values. In short, it runs like this:
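Human LDH5 (2 nM) was incubated with 0.06 mM NADH and 0.2 mM pyruvate for 5 min at room temperature in Tris pH 7.4. Remaining NADH was coupled through diaphorase/resazurin, and resorufin fluorescence was read at 0 and 20 min.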
For orientation: In qHTS, concentration-response curves come from the screen itself.
Consider `Cc1nc2cc(NC(C)C(=O)Nc3ccccc3Cl)ccc2o1` (stereo not drawn), for which the activity change is -7.75%.

With `O=C(/C=C/c1cccc(Br)c1)c1ccc(O)c(CCCl)c1`, the activity change is 0.183%.

For the compound `CCn1c(SCC(=O)NCC(F)(F)F)nnc1-c1ccncc1`, the activity change is -0.908%.

In the case of `CCN(CC)S(=O)(=O)c1ccc(C)c(NS(=O)(=O)c2cccc(C#N)c2)c1`, the activity change is -34.7% (active).

As to `O=C(O)C(Sc1nc(-c2ccccc2)cc(C(F)(F)F)n1)c1ccccc1` (stereo not drawn), the activity change was 13.5%.

In the case of `CCc1nc2nc(C)cc(Nc3ccc(F)c(Cl)c3)n2n1`, the activity change is -6.31%.

As to `COc1ccc(-c2nn3c(-c4ccc(OC)cc4)nnc3c3ccccc23)cc1`, the activity change was -7.99%.

With `c1coc(CNc2ccc3c(c2)ncn3C2CCCCC2)c1`, the activity change was 13.3%.

Turning to `Cc1ccc(C)c(-n2c3c(cc(C#N)c2=O)C(=O)CC(c2ccccc2)C3)c1` (stereo not drawn), the activity change was -0.429%.

For `COC(=O)c1ccc(C2C(C#N)=C(N)Oc3c2ccc2ccccc32)cc1` (stereo not drawn), the activity change is -5.14%.

Turning to `CC(C)CC(NC(=O)COc1ccc(Oc2ccccc2)cc1)C(=O)O` (stereo not drawn), the activity change was -0.172%.

Turning to `O=C(c1n[nH]c(=O)c2ccccc12)N1CCN(S(=O)(=O)c2ccccc2F)CC1`, the activity change is 12.5%.

As to `c1ccc(Oc2ncnc3scc(-c4ccc(-c5ccccc5)cc4)c23)cc1`, the activity change was 2.38%.

Turning to `O=C(CCn1ccccc1=O)Nc1ccc(Cl)cc1Cl`, the activity change is 11.9%.

In the case of `O=C(O)CCC(=O)O`, the activity change is 0.526%.

In the case of `CC(C)CC(NC(=O)C(c1ccccc1)c1ccccc1)c1ccccc1` (stereo not drawn), the activity change was -5.71%.

Take `Cc1cc(C)c(/C=N/NC(=O)c2ccccc2)c(C)c1`: the activity change is 4.2%.

Take `O=C(N/N=C/c1ccccc1Cl)c1ccc(Cl)s1`: the activity change was 5.95%.

With `CC1CCN(C(=O)C(C)n2cnc3c2c(=O)n(C)c(=O)n3C)CC1` (stereo not drawn), the activity change is 1.51%.

Turning to `CC(C)CCn1c(=O)[nH]c(=O)c2c3c(cnc21)C(=O)CC(c1ccc(F)cc1)C3` (stereo not drawn), the activity change was 8.23%.

With `CCOC(=O)/C=C/c1cc(C(=O)OCC)c(/C=C/C(=O)OCC)cc1C(=O)OCC`, the activity change is -12.2%.

As for `Fc1ccc(OCc2nn3c(CSc4ccccc4)nnc3s2)cc1`, the activity change was -2.81%.

As for `Cc1cc(Nc2ccccc2)n2nc(Cc3ccc(Cl)cc3)nc2n1`, the activity change is -32.3% (active).

As to `COc1ccc(-c2c(C)c3cc(OS(=O)(=O)c4ccc(F)cc4)ccc3oc2=O)cc1OC`, the activity change is 1.58%.

For `C=CC(=O)OCCOCCOCCOCCOC(=O)C=C`, the activity change was -3.09%.

As to `CC(=O)c1ccc(S(=O)(=O)NCc2nnnn2-c2ccccc2)cc1`, the activity change is -5.01%.

As to `Cc1cc2nc(/C(C#N)=C/c3ccccc3)[nH]c2cc1C`, the activity change is 9.89%.

As to `CC(C)(C)c1ccc(-c2nnc(SCC(=O)NC(=O)NC3CCCC3)n2Cc2ccco2)cc1`, the activity change was 9.16%.

Take `Cc1ccc(C)c(N2CCN(C(=O)CCS(=O)(=O)c3cccc4nsnc34)CC2)c1`: the activity change was 0.345%.

For `CCOc1ccccc1NC(=O)Cc1c(C)[nH]n(-c2nc(-c3ccccc3)cs2)c1=O`, the activity change is -42.8% (active).

Turning to `CCCn1c(N)c(-c2csc(Nc3ccc(F)cc3)n2)c(=O)n(C)c1=O`, the activity change is 2.91%.

With `Cc1c(C(=O)C(=O)NC(C)c2ccccc2)c2ccccc2n1C` (stereo not drawn), the activity change was -3.86%.

As to `c1ccc(Oc2ccc(CNc3ncccn3)cn2)cc1`, the activity change is -10.1%.

As for `Cc1ccccc1CSc1nc(=O)c2c(n1C)NC(=O)CC2c1ccc(OCC(N)=O)cc1` (stereo not drawn), the activity change was 2.91%.

Take `Cc1nn(CC(=O)Nc2ccc3c(c2)nc2n3CCN(C)C2)c(=O)c2ccccc12`: the activity change is 2.93%.

In the case of `CCCn1nc(C(=O)N(C)Cc2ccc(OCC)cc2)c2ccccc2c1=O`, the activity change is -4.2%.

As for `CC1=C(C(=O)Nc2cccc(C)c2C)C(c2ccc(C)cc2)NC(=O)N1` (stereo not drawn), the activity change is -9.14%.

Take `O=C1CCCC2=C1C(c1cccnc1)CC(=O)N2c1ccccc1C(F)(F)F` (stereo not drawn): the activity change was 0.301%.

For the compound `CCCOc1ccc(N2C(=O)CC(N(CCc3ccc(S(N)(=O)=O)cc3)C(C)=O)C2=O)cc1` (stereo not drawn), the activity change was -18%.

With `COc1ccc(Oc2c(C)oc3cc(OCC(=O)N4CCC(C(N)=O)CC4)ccc3c2=O)cc1`, the activity change is -1.42%.

Consider `Cc1nc(-c2ccc(F)cc2)c(CC(=O)Nc2cc(S(=O)(=O)N3CCCCC3)ccc2C)s1`, for which the activity change was -0.452%.

With `Cc1cc(/C=C(/C#N)c2nc3ccccc3n2C)cc(C)c1O`, the activity change was -32.2% (active).

Turning to `CCCNC(=O)C(C)NC(=O)COc1ccccc1NC(C)=O` (stereo not drawn), the activity change is -1.76%.

As for `COc1ccccc1OCCCCCCN1CCN(C)CC1`, the activity change was -2.1%.

`CCCc1cc(=O)oc2cc(OC(C)C(=O)Nc3cccc(C(C)=O)c3)ccc12` (stereo not drawn): the activity change was 1.35%.

As for `Cc1ccc(/C=C(/C#N)C(=O)c2ccsc2)cc1C`, the activity change was 4.55%.

As for `CCOC(=O)c1cc(S(=O)(=O)Nc2cccc(C)c2C)[nH]n1`, the activity change is -1.21%.

On to `COc1cccc(CNC(C)C(=O)Nc2ccc(S(=O)(=O)N3CCCC3)cc2)c1` (stereo not drawn), for which the activity change is -0.452%.

In the case of `Cc1ccc(CN2C(=O)SC(Nc3ccccc3)C2=O)cc1` (stereo not drawn), the activity change was -3.19%.

For the compound `Cc1ccc(-c2nc(CS(=O)CC(=O)Nc3ccc(C)c(C)c3)cs2)cc1` (stereo not drawn), the activity change was 0.528%.

Turning to `CCc1n[nH]c(=S)n1/N=C/c1c[nH]c2ccc(Br)cc12`, the activity change is -11%.

`O=C(c1ccc[nH]1)c1cc2cc(Br)ccc2o1`: the activity change was -2.8%.

In the case of `N=C(N)CCl`, the activity change is 0.754%.
